Results: PubChem BioAssay (Tox21)
Values joined by “and” are separate entries in the source; they are usually repeats but may differ in a detail not shown here. Equal values may be shown once. Records with an inconclusive call do not appear. Where a call stands in place of a potency, no number is given. The source holds several records for some structures; these can differ, active in one and inactive in another. Active and inactive are the calls of the source. Unless noted, the call rests on the fitted dose curve; in most records, active means well fitted curve in the direction sought with a large enough effect in the repeat runs; inconclusive means weak or mixed curves; inactive means no such curve, though single readings can be large; an effect the other way counts as inactive or inconclusive.

Assays:
[1] = qHTS assay to identify small molecule antagonists of the estrogen receptor alpha (ER-alpha) signaling pathway using the BG1 cell line in the presence of 0.1 nM 17-beta-estradiol - cell viability counter screen (AID 1259241); further: nearly all actives have a fitted effect of over 40% in size
Procedure, shortened: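 Estradiol-stimulated (0.1 nM) VM7Luc4E2 cells exposed to compounds 22 hr; viability measured by fluorescence of cleaved CellTiter-Fluor substrate after 30 min.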

[2] = qHTS assay to identify small molecule antagonists of the androgen receptor (AR) signaling pathway using the MDA cell line in the presence of 0.5 nM R1881 - cell viability counter screen (AID 1259242); further: nearly all actives have a fitted effect of over 45% in size; further: potency means the concentration at half of the fitted maximal effect
Procedure, shortened: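 Live-cell protease fluorescence, CellTiter-Fluor, 30 min at 37C. Cells: MDA-kb2, 3,000/well, preincubated 5 hr. Compounds plus 0.5 nM R1881 final, 16 hr, 37C, 0% CO2.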

[3] = target: Androgen receptor (Homo sapiens) (UniProt P10275); assay: qHTS assay to identify small molecule antagonists of the androgen receptor (AR) signaling pathway using the MDA cell line in the presence of 0.5 nM R1881 (AID 1259243); further: nearly all actives have a fitted effect of over 50% in size
Chain of Androgen receptor (Homo sapiens) (P10275 whole entry, looked up): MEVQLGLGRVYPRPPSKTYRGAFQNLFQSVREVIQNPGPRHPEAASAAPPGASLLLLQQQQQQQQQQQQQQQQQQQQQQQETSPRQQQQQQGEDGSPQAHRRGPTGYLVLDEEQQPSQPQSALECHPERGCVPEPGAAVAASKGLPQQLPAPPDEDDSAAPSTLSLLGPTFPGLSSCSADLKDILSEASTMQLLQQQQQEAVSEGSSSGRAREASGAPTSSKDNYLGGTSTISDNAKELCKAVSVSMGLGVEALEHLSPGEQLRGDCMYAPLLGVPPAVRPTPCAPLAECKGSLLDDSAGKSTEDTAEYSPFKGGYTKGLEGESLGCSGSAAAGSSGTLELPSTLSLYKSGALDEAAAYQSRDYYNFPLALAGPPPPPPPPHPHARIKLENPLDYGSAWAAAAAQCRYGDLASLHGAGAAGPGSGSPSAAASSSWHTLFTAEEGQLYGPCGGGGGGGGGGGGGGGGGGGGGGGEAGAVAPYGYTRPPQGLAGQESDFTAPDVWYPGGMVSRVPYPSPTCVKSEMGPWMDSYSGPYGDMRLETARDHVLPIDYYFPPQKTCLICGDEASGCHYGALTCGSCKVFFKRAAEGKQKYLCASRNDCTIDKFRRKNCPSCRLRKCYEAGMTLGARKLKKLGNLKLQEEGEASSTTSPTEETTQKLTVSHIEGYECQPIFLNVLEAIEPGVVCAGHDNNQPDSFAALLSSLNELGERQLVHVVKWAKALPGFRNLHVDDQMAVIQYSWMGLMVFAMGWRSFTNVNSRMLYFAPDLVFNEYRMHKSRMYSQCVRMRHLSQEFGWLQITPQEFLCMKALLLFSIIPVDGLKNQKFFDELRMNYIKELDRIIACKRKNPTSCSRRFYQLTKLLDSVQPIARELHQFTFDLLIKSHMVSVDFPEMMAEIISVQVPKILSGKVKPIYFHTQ
Procedure, shortened: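 MDA-kb2, MMTV-luc (AR/GR elements); 3,000 cells/well; cpd + 0.5 nM R1881 final; 16 hr 37C, 0% CO2; ONE-Glo 30 min RT; luminescence.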

[4] = qHTS assay to identify small molecule HDAC inhibitors (AID 1259364);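 further: wild-type HCT-116 cells with endogenous class I/II HDAC activity; top concentration of the series differs between compounds; nearly all actives have a fitted effect of over 45% in size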
Procedure, shortened: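 HCT-116 (wild type), 1,500 cells/well, overnight; compound 2 hr 37C 5% CO2; HDAC-Glo I/II reagent 30 min RT; luminescence readout.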

[5] = qHTS assay to identify small molecule HDAC inhibitors - cell viability counter screen (AID 1259365); further: series mostly up to about 92 µM; nearly all actives have a fitted effect of over 50% in size
Procedure, shortened: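 After overnight seeding at 1,500 cells per well, wild-type HCT-116 cultures took up compounds in DMSO for 2hr at 37 C. Viable cell content came from luminescence with CellTiter-Glo.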

[6] = qHTS assay to identify small molecule agonists of the sonic hedgehog signaling (Shh) pathway - cell viability counter screen (AID 1259366); further: nearly all actives have a fitted effect of over 50% in size; further: potency means the concentration at half of the fitted maximal effect
Procedure, shortened: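 Same-well cytotoxicity read. Gli1-Luc reporter 3T3 cells; compounds 24hr, 37C/5% CO2; CellTiter-Fluor fluorescence.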

[7] = qHTS assay to identify small molecule antagonists of the sonic hedgehog signaling (Shh) pathway - cell viability counter screen (AID 1259367); further: nearly all actives have a fitted effect of over 55% in size
Procedure, shortened: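 Tox21 library chemicals were tested on a Gli1-Luc NIH/3T3 clone (2,000 cells/well) stimulated by conditioned medium; viability was quantified as fluorescence from CellTiter-Fluor reagent added at 23 hr.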

[8] = target: Estrogen receptor (Homo sapiens) (UniProt P03372); assay: qHTS assay to identify small molecule antagonists of the estrogen receptor alpha (ER-alpha) signaling pathway using the BG1 cell line in the presence of 0.1 nM 17-beta-estradiol (AID 1259244); further: nearly all actives have a fitted effect of over 50% in size; further: potency means the concentration at half of the fitted maximal effect
Chain of Estrogen receptor (Homo sapiens) (P03372 whole entry, looked up): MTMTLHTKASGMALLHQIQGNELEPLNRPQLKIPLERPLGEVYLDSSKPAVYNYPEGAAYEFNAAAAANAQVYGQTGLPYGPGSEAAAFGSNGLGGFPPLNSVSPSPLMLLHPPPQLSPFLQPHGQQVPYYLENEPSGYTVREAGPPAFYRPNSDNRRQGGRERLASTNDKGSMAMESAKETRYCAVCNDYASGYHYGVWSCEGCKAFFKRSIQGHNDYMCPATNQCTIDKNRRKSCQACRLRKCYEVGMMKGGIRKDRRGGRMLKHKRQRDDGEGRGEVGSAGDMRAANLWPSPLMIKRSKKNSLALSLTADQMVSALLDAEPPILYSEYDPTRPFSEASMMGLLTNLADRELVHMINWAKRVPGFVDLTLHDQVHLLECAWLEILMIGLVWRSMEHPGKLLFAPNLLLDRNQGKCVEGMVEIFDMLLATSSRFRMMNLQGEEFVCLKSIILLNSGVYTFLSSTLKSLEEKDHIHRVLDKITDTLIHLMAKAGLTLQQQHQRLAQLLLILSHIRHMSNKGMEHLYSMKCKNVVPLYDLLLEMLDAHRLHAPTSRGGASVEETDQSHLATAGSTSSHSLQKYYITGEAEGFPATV
Procedure, shortened: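 Luminescence after ONE-Glo (30 min, room temperature) measured ERE-luciferase activity in VM7Luc4E2 cells treated 22 h with compound and 0.1 nM final 17beta-estradiol as stimulator.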

[9] = qHTS assay to identify small molecule phospholipidosis (PLD) inducers (AID 1259344; active means well fitted curve in the direction sought with a large enough effect; an effect the other way counts as inactive or inconclusive)
Procedure, shortened: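 Image-based: LipidTOX Red pit count/intensity per well and per cell; HepG2, 24 h compound at 37 C, PFA fixation, Hoechst counterstain.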

[10] = qHTS assay to identify small molecule agonists of the sonic hedgehog signaling (Shh) pathway (AID 1259368; calls by dose curve;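 further: NIH/3T3-derived 3T3Gli1-Luc cells carrying a stable Gli1-driven firefly luciferase reporter; series mostly up to about 92 µM; nearly all actives have a fitted effect of over 15% in size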)
Procedure, shortened: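 Read-out: firefly luciferase luminescence from a Gli1 response element reporter stably integrated in NIH/3T3-derived 3T3Gli1-Luc cells, measured 30 min at room temperature after reagent addition. Compound exposure lasted 24 hr at 37 C, 5% CO2.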

Row | SMILES | outcome [1] | Potency [2] | Potency [3] | Potency [4] | outcome [5] | Potency [6] | Potency [7] | Potency [8] | Potency [9] | outcome [10]
1 | C[N+]1(C)CCCCC1 | inactive | inactive | inactive | inactive | inactive | inactive | inactive |  |  | 
2 | CCNc1nc(Cl)nc(NC(C)(C)C)n1 | inactive | inactive | inactive | inactive |  | inactive |  | inactive |  | 
3 | CN(C)C(=O)Oc1cc(OC(=O)N(C)C)cc(C(O)CNC(C)(C)C)c1 (centres undefined) | inactive | inactive | inactive | inactive | inactive | inactive | inactive | inactive | inactive | inactive
4 | Cc1ccc(S(=O)(=O)N[C@@H](CCCCN)C(=O)CCl)cc1 | inactive | inactive | inactive | inactive |  | inactive | inactive | inactive | inactive | 
5 | Nc1c(Cl)c(F)nc(OCC(=O)O)c1Cl | inactive | inactive | inactive | inactive |  | inactive | inactive | inactive |  | 
6 | CCOP(=S)(OCC)SCCl | inactive | inactive | inactive | inactive | inactive | inactive | inactive | inactive |  | inactive
7 | COc1cccc([C@@]2(O)CCCC[C@@H]2CN(C)C)c1 | inactive | inactive | inactive | inactive |  | inactive | inactive | inactive | inactive | inactive
8 | CCC1(c2ccccc2)CCC(=O)NC1=O (centres undefined) | inactive | inactive | inactive | inactive |  | inactive | inactive | inactive | inactive | inactive
9 | CC(C)[N+](C)(CCC(C(N)=O)(c1ccccc1)c1ccccc1)C(C)C | inactive | inactive |  | inactive | inactive | inactive | inactive | inactive | inactive | inactive
10 | CC(C)(N)Cc1ccc(Cl)cc1 | inactive | inactive |  | inactive | inactive | inactive | inactive | inactive | inactive | inactive
11 | ClC1=C(Cl)C2(Cl)C(CBr)CC1(Cl)C2(Cl)Cl (centres undefined) | inactive | inactive |  | inactive | inactive | inactive | inactive | inactive | inactive | inactive
12 | CC[C@@H](CO)NC(=O)[C@@H]1C=C2c3cccc4c3c(cn4C)C[C@H]2N(C)C1 | inactive | inactive |  | inactive |  | inactive | inactive | inactive | inactive | inactive
13 | CCN[C@H](C)Cc1cccc(C(F)(F)F)c1 | inactive | inactive |  | inactive | inactive | inactive | inactive | inactive | inactive | inactive
14 | CN1C(=O)COc2c(C(=O)NC3CN4CCC3CC4)cc(Cl)cc21 (centres undefined) | inactive | inactive |  | inactive | inactive | inactive |  | inactive | inactive | inactive
15 | N[C@@H](Cc1ccc(Oc2cc(I)c(O)c(I)c2)c(I)c1)C(=O)O | inactive | inactive |  | inactive | inactive | inactive | inactive | inactive | inactive | inactive
16 | ClCC1CO1 (centres undefined) | inactive | inactive |  | inactive | inactive | inactive | inactive | inactive | inactive | inactive
17 | CC1N=C(N)OC1c1ccccc1 (centres undefined) | inactive | inactive |  | inactive | inactive | inactive |  | inactive | inactive | inactive
18 | CCOC(=O)c1ncn2c1CN(C)C(=O)c1c(I)cccc1-2 | inactive | inactive |  | inactive | inactive | inactive | inactive | inactive | inactive | inactive
19 | COc1cc(CC(C)N)cc(OC)c1OC (centres undefined) | inactive | inactive |  | inactive | inactive | inactive | inactive | inactive | inactive | 
20 | CCN(CC)CCOC(=O)C(O)(c1ccccc1)c1ccccc1 | inactive | inactive |  | inactive | inactive | inactive | inactive | inactive | inactive | inactive
21 | Cc1ccc(Cl)c(O)c1 | inactive | inactive |  | inactive | inactive | inactive | inactive | inactive | inactive | inactive
22 | ClC(Cl)(Cl)Cl | inactive | inactive |  | inactive | inactive | inactive |  | inactive | inactive | inactive
23 | O=[N+]([O-])CCO | inactive | inactive |  | inactive | inactive | inactive | inactive | inactive |  | 
24 | N#CN | inactive | inactive |  | inactive | inactive | inactive | inactive | inactive | inactive | inactive
25 | O=C1C2CC=CCC2C(=O)N1SC(Cl)(Cl)Cl (centres undefined) | inactive | inactive and 16.9 µM (active) |  | inactive |  | inactive and 13.5 µM (active) |  | inactive and 26.9 µM (active) | inactive | inactive
